Results from the supplement of paper PMC11732987, “Enantioselective OTUD7B fragment discovery through chemoproteomics screening and high-throughput optimisation” (Communications Chemistry, 2025).

Legend:
Assay in all cases: log2 ratio of Biotin-Ahx-Ub-VS probe labelling (fragment/DMSO); higher = less target engagement (more negative = stronger competition), active = hit call of the paper (q ≤ 0.05, log2 ratio ≤ -1)
Conditions in all cases: compound concentration: 200 uM; treatment time: 3 h
OTUD6B = target: T1, OTUD6B (UniProt Q8N6M0)
T1 sequence (whole entry): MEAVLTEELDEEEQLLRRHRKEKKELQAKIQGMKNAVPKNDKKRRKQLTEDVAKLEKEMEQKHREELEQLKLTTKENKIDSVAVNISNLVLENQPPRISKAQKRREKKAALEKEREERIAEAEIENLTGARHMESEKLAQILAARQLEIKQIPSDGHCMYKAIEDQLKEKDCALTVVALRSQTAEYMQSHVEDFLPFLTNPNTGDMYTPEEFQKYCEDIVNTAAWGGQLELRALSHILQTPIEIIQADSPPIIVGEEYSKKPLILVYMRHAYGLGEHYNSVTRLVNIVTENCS
How it was run: (§1)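 Fragment (200 µM) or vehicle was incubated for 3 h with triplicate HEK293T lysate samples of 495 µg, which were then treated with Biotin-Ahx-Ub-VS at 0.5 µM final for 1 h. Labelled DUBs were enriched on NeutrAvidin, digested with LysC and trypsin, and analysed by diaPASEF LC-MS/MS. Values are average log2 fragment/vehicle ratios from an unpaired t-test on global-median-normalised Spectronaut label-free quantities, using proteins with ≥2 unique peptides.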

OTUD7B = target: T2, OTUD7B (UniProt Q6GQQ9)
T2 sequence (whole entry): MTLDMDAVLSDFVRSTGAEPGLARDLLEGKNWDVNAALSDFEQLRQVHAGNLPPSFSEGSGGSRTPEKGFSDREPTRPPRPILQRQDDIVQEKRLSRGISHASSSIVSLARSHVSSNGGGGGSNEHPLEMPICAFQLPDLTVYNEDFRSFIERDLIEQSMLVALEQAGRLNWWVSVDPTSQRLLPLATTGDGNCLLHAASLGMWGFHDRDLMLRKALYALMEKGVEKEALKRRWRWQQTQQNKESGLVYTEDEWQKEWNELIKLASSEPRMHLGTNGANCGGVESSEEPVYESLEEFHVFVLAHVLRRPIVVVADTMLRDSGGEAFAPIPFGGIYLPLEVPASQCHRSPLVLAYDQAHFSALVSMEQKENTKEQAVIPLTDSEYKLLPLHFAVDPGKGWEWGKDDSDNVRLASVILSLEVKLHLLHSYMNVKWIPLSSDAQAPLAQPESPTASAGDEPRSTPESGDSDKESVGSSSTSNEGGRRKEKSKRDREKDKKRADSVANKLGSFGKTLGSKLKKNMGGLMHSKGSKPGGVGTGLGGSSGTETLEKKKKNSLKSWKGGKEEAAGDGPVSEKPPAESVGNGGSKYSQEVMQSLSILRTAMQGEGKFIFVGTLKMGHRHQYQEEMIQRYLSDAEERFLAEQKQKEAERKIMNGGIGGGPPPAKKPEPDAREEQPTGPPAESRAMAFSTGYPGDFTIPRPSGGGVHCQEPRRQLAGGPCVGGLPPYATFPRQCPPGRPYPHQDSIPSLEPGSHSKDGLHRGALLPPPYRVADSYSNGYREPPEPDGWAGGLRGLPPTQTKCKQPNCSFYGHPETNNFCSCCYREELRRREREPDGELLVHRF
How it was run: as §1

PRPF8 = PRPF8 (UniProt Q6P2Q9)
How it was run: as §1

PSMD7 = target: T3, PSMD7 (UniProt P51665)
T3 sequence (whole entry): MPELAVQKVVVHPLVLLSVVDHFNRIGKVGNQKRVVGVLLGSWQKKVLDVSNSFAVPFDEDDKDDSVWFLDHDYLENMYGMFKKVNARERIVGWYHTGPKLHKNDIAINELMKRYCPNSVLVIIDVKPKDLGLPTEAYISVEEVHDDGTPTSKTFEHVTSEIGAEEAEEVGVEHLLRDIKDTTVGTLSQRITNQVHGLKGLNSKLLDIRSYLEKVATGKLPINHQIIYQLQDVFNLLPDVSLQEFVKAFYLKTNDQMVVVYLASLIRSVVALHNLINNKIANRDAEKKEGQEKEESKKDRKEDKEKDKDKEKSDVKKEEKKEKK
How it was run: as §1

UCHL1 = UCHL1 (UniProt P09936)
Chain of UCHL1 (P09936 whole entry, looked up): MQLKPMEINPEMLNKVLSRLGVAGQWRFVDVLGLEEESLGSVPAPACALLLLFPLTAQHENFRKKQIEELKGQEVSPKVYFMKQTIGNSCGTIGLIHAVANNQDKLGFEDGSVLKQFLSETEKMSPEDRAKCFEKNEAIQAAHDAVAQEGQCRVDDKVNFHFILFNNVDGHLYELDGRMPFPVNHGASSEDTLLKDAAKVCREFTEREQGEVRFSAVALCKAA
How it was run: as §1

UCHL3 = target: T4, UCHL3 (UniProt P15374)
T4 sequence (whole entry): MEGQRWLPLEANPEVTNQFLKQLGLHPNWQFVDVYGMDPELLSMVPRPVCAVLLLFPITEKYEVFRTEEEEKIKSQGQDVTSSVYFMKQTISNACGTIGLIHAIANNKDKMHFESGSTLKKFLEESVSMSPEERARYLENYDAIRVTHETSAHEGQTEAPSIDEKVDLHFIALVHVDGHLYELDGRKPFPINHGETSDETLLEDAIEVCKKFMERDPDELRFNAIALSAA
How it was run: as §1

UCHL5 = target: T5, UCHL5 (UniProt Q9Y5K5)
T5 sequence (whole entry): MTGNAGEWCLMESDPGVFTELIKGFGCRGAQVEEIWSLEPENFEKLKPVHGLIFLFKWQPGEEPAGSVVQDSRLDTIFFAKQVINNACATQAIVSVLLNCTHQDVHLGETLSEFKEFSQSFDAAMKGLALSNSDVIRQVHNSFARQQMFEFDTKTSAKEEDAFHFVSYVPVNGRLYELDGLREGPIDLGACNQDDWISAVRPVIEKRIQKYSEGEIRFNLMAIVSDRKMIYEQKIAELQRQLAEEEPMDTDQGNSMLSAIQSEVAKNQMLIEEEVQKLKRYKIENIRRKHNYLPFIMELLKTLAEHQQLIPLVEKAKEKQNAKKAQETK
How it was run: as §1

USP10 = USP10 (UniProt Q14694)
Chain of USP10 (Q14694 whole entry): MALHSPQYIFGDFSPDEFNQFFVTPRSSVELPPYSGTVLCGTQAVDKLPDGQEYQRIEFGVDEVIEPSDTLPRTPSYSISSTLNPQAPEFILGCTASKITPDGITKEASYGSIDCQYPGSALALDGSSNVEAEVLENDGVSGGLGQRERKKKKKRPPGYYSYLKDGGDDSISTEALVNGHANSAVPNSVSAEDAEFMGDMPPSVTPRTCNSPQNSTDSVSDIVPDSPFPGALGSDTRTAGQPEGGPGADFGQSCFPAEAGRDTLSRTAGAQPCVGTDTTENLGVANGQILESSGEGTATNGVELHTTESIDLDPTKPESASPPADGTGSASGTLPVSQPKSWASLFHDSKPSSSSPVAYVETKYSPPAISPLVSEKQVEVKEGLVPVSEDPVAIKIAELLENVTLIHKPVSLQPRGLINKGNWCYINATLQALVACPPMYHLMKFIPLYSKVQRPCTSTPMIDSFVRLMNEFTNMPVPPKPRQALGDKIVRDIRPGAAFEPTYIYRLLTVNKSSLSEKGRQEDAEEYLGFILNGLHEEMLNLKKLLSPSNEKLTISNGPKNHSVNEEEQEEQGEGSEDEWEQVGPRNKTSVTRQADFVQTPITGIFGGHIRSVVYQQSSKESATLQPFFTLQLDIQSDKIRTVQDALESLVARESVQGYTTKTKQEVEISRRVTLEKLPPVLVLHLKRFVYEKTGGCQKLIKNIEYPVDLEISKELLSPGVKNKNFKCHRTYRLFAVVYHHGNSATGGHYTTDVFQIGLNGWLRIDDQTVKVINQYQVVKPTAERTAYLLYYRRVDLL
How it was run: as §1

USP15 = target: T6, USP15 (UniProt Q9Y4E8)
T6 sequence (whole entry): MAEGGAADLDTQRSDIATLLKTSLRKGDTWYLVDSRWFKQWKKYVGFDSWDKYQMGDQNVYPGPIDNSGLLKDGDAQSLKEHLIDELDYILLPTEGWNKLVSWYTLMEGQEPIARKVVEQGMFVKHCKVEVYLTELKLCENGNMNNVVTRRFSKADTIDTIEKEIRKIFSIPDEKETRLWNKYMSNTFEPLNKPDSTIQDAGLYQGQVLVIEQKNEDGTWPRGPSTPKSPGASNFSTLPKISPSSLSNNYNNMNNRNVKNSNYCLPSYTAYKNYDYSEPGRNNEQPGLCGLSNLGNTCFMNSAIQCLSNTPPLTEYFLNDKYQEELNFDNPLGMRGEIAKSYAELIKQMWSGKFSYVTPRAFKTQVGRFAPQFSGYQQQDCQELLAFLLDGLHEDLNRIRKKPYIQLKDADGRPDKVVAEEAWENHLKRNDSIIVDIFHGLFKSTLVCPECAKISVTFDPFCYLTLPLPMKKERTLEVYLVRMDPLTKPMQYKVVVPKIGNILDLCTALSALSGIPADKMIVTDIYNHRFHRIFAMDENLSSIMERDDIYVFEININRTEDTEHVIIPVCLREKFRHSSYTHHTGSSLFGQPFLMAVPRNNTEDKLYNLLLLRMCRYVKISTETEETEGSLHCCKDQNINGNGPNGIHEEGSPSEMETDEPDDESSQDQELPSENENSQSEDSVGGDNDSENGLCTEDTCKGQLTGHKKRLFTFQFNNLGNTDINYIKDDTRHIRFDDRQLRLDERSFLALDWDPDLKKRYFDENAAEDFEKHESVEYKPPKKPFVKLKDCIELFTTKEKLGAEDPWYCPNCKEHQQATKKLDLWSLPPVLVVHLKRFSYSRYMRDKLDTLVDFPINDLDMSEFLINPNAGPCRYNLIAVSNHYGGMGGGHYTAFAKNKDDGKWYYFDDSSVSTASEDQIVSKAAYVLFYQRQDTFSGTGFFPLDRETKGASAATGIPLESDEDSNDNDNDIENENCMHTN
How it was run: as §1

USP16 = USP16 (UniProt Q9Y5T5)
Chain of USP16 (Q9Y5T5 whole entry, looked up): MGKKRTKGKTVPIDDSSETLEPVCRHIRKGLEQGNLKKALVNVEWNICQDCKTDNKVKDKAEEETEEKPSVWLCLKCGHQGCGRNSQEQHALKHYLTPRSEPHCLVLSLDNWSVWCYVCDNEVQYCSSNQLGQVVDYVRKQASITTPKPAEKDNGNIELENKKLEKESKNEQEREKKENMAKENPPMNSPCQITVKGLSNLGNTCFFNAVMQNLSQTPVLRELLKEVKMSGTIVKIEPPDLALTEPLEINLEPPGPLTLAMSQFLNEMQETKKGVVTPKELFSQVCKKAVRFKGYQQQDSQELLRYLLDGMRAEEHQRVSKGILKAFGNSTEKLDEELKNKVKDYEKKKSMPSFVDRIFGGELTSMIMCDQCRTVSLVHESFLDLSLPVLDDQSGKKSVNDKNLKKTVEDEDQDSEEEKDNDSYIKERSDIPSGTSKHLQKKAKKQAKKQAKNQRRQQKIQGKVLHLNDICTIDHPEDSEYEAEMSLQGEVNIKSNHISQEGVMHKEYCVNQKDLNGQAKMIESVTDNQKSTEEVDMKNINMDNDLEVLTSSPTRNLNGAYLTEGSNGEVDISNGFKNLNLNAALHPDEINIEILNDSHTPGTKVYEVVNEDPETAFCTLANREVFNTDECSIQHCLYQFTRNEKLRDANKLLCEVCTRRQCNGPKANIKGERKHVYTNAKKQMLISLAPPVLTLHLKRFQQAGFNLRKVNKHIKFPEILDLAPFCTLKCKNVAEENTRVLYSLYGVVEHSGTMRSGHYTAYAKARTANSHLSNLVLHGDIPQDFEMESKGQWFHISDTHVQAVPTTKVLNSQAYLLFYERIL
How it was run: as §1

Measured: log2 ratio of Biotin-Ahx-Ub-VS probe labelling

CC(c1ccccc1)N(C)C(=O)CCl (stereo not given)
inactive: OTUD6B 0.00154 | OTUD7B -0.433 | PRPF8 -0.049 | PSMD7 0.0333 | UCHL1 -0.925 | UCHL3 0.257 | UCHL5 -0.0435 | USP10 -0.134 | USP15 -0.334 | USP16 -0.635
